HCMV inh: human cytomegalovirus inhibition. activity change, negative = inhibition, % at 57.5 µM. HFF cells, HCMV-luciferase reporter, 72 h; hits give low values. 4.5% of 410,000 active; in the data active = activity change below about -60%; inconclusive = no clear call, values can overlap the other calls; inactive = above about -39%
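Compounds were evaluated in HFFs infected with an HCMV luciferase reporter virus (MOI 1 PFU/cell). Luciferase in lysates collected 72 h post infection served as the replication measure.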
MARV entry inh: Marburg virus entry inhibition; Marburg virus pseudotyped entry inhibition, cell reporter; AID 540276; Potency, µM (series often up to 37.8 µM), without a hit: at the highest dose activity change, negative = inhibition, actives largely listed as inhibitors; 1.8% of 300,000 active; calls by dose curve; tested in HEK293 cells; note: potency is the fitted concentration of half-maximal effect
FMDV inh: blocks foot and mouth disease virus | FMDV antiviral cell-based qHTS | Potency, µM (highest dose often 57.9 µM), without a hit: top-dose activity change, negative = inhibition, actives largely listed as inhibitors | 1.2% of 410,000 active; calls by dose curve; tested in HEK293T cells; note: read-out not given here; potency is the fitted concentration of half-maximal effect; nearly all actives have a fitted effect of over 45% in size
Lassa entry inh: inhibitors of Lassa virus binding or cell entry | Potency, µM (highest dose often 37.9 µM), for inactives: at the top dose activity change, negative = inhibition, usual class: inhibitors | 1.2% of 300,000 active | Lassa virus pseudotype entry inhibition, cell reporter | AID 540256; calls by dose curve; tested in HEK293 cells; note: potency is the fitted concentration of half-maximal effect; nearly all actives have a fitted effect of over 50% in size
Active calls of the source: *; ! = not confirmed by another sample; [ ] = another dose, or the depositor's remark. Rows were chosen to be rich in hits. Some 6.2% of all compounds tested hit in one or more screens of this group. % is set by controls: 0 for no effect and ±100 for the full control effect.

`O=C(c1cnc(N2CCN(c3ncccn3)CC2)c2ccccc12)N1CCN(c2ncccn2)CC1` gave HCMV inh inconclusive, MARV entry inh inconclusive, FMDV inh -6% and Lassa entry inh -28%.
For Cc1cc(Cl)ccc1OC(C)C(=O)NC(C)C1CCCO1 (stereo not drawn) the results were HCMV inh -19, MARV entry inh inconclusive, FMDV inh -5% and Lassa entry inh -9%[46.1 µM].
For Nc1nc(CCl)nc(Nc2ccccc2)n1 the results were HCMV inh -91* and FMDV inh 38%.
`CCN(CC)C(=O)c1ccc2c(=O)n(Cc3ccc4c(c3)OCO4)c(=S)[nH]c2c1` gave HCMV inh -25 and FMDV inh 2%.
Screening COc1ccc(S(=O)(=O)N(CC(=O)Nc2ccc(C)cc2)c2ccc(C)cc2)cc1OC returned HCMV inh 6, FMDV inh -18% and Lassa entry inh 4%[46.1 µM].
`Cc1ccc2sc3ccc(NC(=O)c4ccccc4Cl)cc3c(=O)c2c1` gave HCMV inh -89*, MARV entry inh inconclusive, FMDV inh 15% and Lassa entry inh 1%.
COc1ccc(N(Cc2ccccc2)C(=O)c2ccccc2[N+](=O)[O-])cc1 was read as HCMV inh -33, MARV entry inh inconclusive, FMDV inh -21% and Lassa entry inh inconclusive.
`FC(F)(F)c1ccc2c(c1)N(CCCN1CCN(CCCl)CC1)c1ccccc1S2` gave HCMV inh -73*, MARV entry inh 20µM*, FMDV inh 11µM* and Lassa entry inh inconclusive.
Screening Cc1cccc(-c2nc3ccccc3c(=O)n2NC(=O)c2cccnc2Cl)c1 returned HCMV inh -69*, MARV entry inh 19%, FMDV inh -19% and Lassa entry inh 1%.
Screening CN1CCc2nc(NC(=O)COc3ccc4ccccc4c3)sc2C1 returned HCMV inh -82*, MARV entry inh inconclusive, FMDV inh -16% and Lassa entry inh inconclusive.
Cc1nn(Cc2c(F)c(F)c(F)c(F)c2F)c(C)c1NC(=O)c1cccc(COc2ccccc2Cl)c1 was read as HCMV inh 82, MARV entry inh inconclusive, FMDV inh -34% and Lassa entry inh inconclusive.
`COC(=O)CNc1nc(C2CC2)nc2c1nnn2Cc1ccccc1Cl` gave HCMV inh 19, MARV entry inh -11%, FMDV inh -21% and Lassa entry inh 6%.
Screening CCCN1C(=O)/C(=C/c2nc3ccccc3c(=O)[nH]2)c2ccccc21 returned HCMV inh -2, MARV entry inh inconclusive, FMDV inh 0% and Lassa entry inh -7%.
For CCCn1c2ccccc2c2cnn(CC(=O)Nc3cc(C)c(Cl)cc3OC)c(=O)c21 the results were HCMV inh -7, FMDV inh 7% and Lassa entry inh 2%[46.1 µM].
O=C1Nc2ccc(-c3cccnc3)cc2C1=Cc1cc(Br)c(O)c(Br)c1 was read as Lassa entry inh 13µM*.
Clc1ccc2c(c1)N=C(N1CCNCC1)c1ccccc1N2 was read as MARV entry inh inconclusive, FMDV inh -15% and Lassa entry inh inconclusive.
`CCOC(=O)c1ccc(NC(=O)CCn2ccc(C)n2)cc1` gave HCMV inh -5, FMDV inh -8% and Lassa entry inh 4%[46.1 µM].
For O=C(CN1C(=O)COc2ccc(S(=O)(=O)N3CCCCC3)cc21)NCc1ccc(Cl)cc1 the results were HCMV inh inconclusive, MARV entry inh inconclusive, FMDV inh 2% and Lassa entry inh -29%[46.1 µM].
N#Cc1c(-c2ccc(C(F)(F)F)cc2)cc(-c2ccccc2)[nH]c1=S was read as HCMV inh -60*, MARV entry inh inconclusive, FMDV inh -22% and Lassa entry inh 4%.
For CCN1C(C(=O)c2ccccc2)=C(OC(=O)c2ccccc2OC)c2ccccc2S1(=O)=O the results were HCMV inh -73*, MARV entry inh -24%[46.1 µM], FMDV inh -26% and Lassa entry inh inconclusive.
For COc1ccc(-c2nc3ccc(C(=O)NCC(OC)OC)cc3nc2-c2ccc(OC)cc2)cc1 the results were HCMV inh -60*, MARV entry inh inconclusive, FMDV inh inconclusive and Lassa entry inh -10%.
For Cc1cccc(-n2c(/C=C/c3c(C)[nH]c4ccccc34)nc3ccccc3c2=O)c1 the results were HCMV inh 7, FMDV inh -20% and Lassa entry inh 3%[46.1 µM].
`CCOC(=O)[C@]12CCC=C1N(Cc1ccc3c(c1)OCO3)C(=O)[C@H](CC(=O)N1CCSCC1)C2` gave HCMV inh 2 and FMDV inh -11%.
Screening NC(=O)c1sc2nc(-c3ccccc3)c3c(c2c1N)CCCC3 returned HCMV inh -61* and FMDV inh inconclusive.
`COC(=O)C1OC2(OC1C(=O)OC)c1ccccc1-c1ccccc12` (stereo not drawn) gave HCMV inh -36, MARV entry inh 7%, FMDV inh -11% and Lassa entry inh 2%.
Screening Cc1ccc(S(=O)(=O)NCC(Nc2cccc(Cl)c2)c2ccccc2)cc1 (stereo not drawn) returned HCMV inh -103*, MARV entry inh inconclusive, FMDV inh -1% and Lassa entry inh inconclusive.
For Cc1cc(SCC(=O)N/N=C/c2ccccc2C(=O)O)c(C)cc1Br the results were HCMV inh -18, MARV entry inh 1%[46.1 µM], FMDV inh -5% and Lassa entry inh -9%[46.1 µM].
CCOC(=O)c1nnn2c1nc(SCC(C)=O)c1ccccc12 was read as HCMV inh 5, MARV entry inh 7%, FMDV inh -13% and Lassa entry inh 0%.
`Cc1c(C(=O)N2CCOCC2)sc(NC(=O)Cc2ccccc2)c1C#N` gave HCMV inh 36, MARV entry inh inconclusive, FMDV inh -5% and Lassa entry inh inconclusive.
COc1ccc(Br)c(C(=O)Nc2nc3ccccc3[nH]2)c1 was read as HCMV inh -18, MARV entry inh inconclusive, FMDV inh 32% and Lassa entry inh 5%[46.1 µM].
Screening C[C@H]1O[C@@H](n2cc(F)c(=O)[nH]c2=O)[C@H](O)[C@H]1O returned MARV entry inh 4% and Lassa entry inh -29%.
`COc1ccc(CN2CCCC(CO)(Cc3ccc(F)cc3F)C2)cc1` (stereo not drawn) gave HCMV inh -4, MARV entry inh 10µM*, FMDV inh -4% and Lassa entry inh -42%[46.1 µM].
Screening COc1ccc(CN2CCCC(C(=O)c3ccccc3SC)C2)cc1O (stereo not drawn) returned HCMV inh -21 and FMDV inh -2%.
`CCCOc1ccc(-c2nonc2NC(=O)c2cc(OC)c(OC)c(OC)c2)cc1OCCC` gave HCMV inh -76*, MARV entry inh -19%[46.1 µM], FMDV inh 14% and Lassa entry inh -20%[46.1 µM].
CCOC(=O)Cc1csc(NC(=O)c2ccc(N3CCOCC3)cc2[N+](=O)[O-])n1 was read as HCMV inh 18 and FMDV inh 18µM*.
`CN(C(=S)NC(=O)C12CC3CC(CC(C3)C1)C2)c1ccc(O)cc1` gave HCMV inh -61* and FMDV inh 13%.
`COc1ccc(Nc2nc(-c3ccccc3)c3cc(Br)ccc3n2)cc1` gave HCMV inh -61*, FMDV inh 7% and Lassa entry inh -23%[46.1 µM].
`Oc1ccc(N2CCN(c3nnnn3-c3ccccc3)CC2)cc1` gave HCMV inh -63*, MARV entry inh 4%[14.2 µM], FMDV inh -20% and Lassa entry inh inconclusive.

Screens from PubChem BioAssay.
